We go through 54 molecules from ChEMBL document CHEMBL4513216, “Probing the Open Global Health Chemical Diversity Library for Multistage-Active Starting Points for Next-Generation Antimalarials” (ACS Infect Dis, 2020).

SMILES strings stand for the structures. The whole screen tested about 69,000 compounds, of which about 8,600 (12%) showed an effect of 50% or more. Only a selection was taken, and strong results are over-represented in it overall.

This assay has as its system Plasmodium berghei. As to the kind of experiment: Screen against P. berghei liver stage (PbLuc), transformed with Luciferase, at 10uM. The format is functional, HepG2. The settings on record: tested at 10 uM.
Regarding `COc1cccc2c1ccn2CCNC(=O)C1CCC1`, the INHIBITION is -46.8%. Take `c1ccc(NC[C@@H]2CCC[C@@H]3CN(Cc4cccnc4)C[C@@H]32)nc1`: the INHIBITION turned out to be 32.2%. For `CNC(=O)C1CCCCN1C(=O)c1n[nH]c(=O)c2ccccc12` (centres undefined), the INHIBITION is recorded as 8.53%.

As to `CC(C)[C@@H]1CN(c2ccc(C(F)(F)F)cn2)C[C@H]1NS(C)(=O)=O`, the INHIBITION is 26.4%. Then `O=C(NCC1CCC2(CC1)OCCO2)c1ccncc1F`, with 57.7%. As to `O=C1COC2(CCN(Cc3cccs3)CC2)CN1c1cccnc1`, the INHIBITION was 10.7%. The figure for `Cc1nn(C)c(C)c1-c1cnc(C2CCCN(C)C2)cn1` (centres undefined) is -28.6%.

As to `CCCN(CCC)C(=O)c1cnn(C)c1C`, the INHIBITION came out at 51.3%. Then `COCCN1CC[C@@H](O)[C@@H]1Cc1ccccc1`, with 6.32%; and `Cc1nc(NCCc2ccccc2)cc(C(=O)N2CCOCC2)n1`, with 38.5%; and `CNc1ncc(C(=O)N2CCC3(CC2)Nc2ccccc2NC3=O)cn1`, with 27.6%.

For the molecule `CCN(CC)C(CNS(=O)(=O)c1ccc(C(N)=O)cc1)c1ccco1` (centres undefined), the INHIBITION worked out at 54.3%. As to `CN1CCC(c2n[nH]c3ncccc23)C1` (centres undefined), the INHIBITION is on record as -10.5%. On to `COc1cc(N(C)Cc2noc(CC(C)C)n2)ncn1`, for which the INHIBITION was found to be 43%. Consider `CCN(C)c1nccc(N2CCN[C@H]3CS(=O)(=O)C[C@H]32)n1`, for which the INHIBITION turned out to be 40.9%. The figure for `c1cnc(N2CCC3(CCN(CC4CCOC4)C3)CC2)nc1` (centres undefined) is 34.7%; for `C[C@H]1C[C@H]2CN(S(=O)(=O)c3ccc(F)cc3)CC[C@H]2O1` it is -7.28%. Turning to `Cc1nn(C)c(N(C)C)c1CNCCCNS(C)(=O)=O`, the INHIBITION was found to be -66.8%. Then `COCCN(Cc1cccc(O)c1)CC1CC1`, with 45.2%.

In the case of `CC(C)c1sc(Br)nc1C(=O)NCc1ccco1`, the INHIBITION turned out to be -7.81%. The figure for `Cc1nonc1C1CCCN1Cc1ccc(C(=O)Nc2nccs2)cc1` (centres undefined) is 56.6%; for `Cc1cc(C)cc(CN2CCN(Cc3cccc(CCN)c3)CC2=O)c1` it is 67.7%. As for `CCC(=O)NCC(CC)Oc1cccc(F)c1` (centres undefined), the INHIBITION turned out to be 23%. The figure for `c1cnc(N2CCCC3(CCN(Cc4ccncc4)C3)C2)nc1` (centres undefined) is 42.6%; for `Cc1nc(-c2cccs2)ccc1C(=O)N1CCN(CCO)CC1` it is 27.6%; for `CCn1ccc(NC(=O)CCn2nc(C)c3ccccc32)n1` it is -21.3%. For `O=C(c1ccno1)N1CCC2(CC1)C(=O)Nc1ccccc12`, the INHIBITION came to -19.5%.

Turning to `CCN1CCOCC12CCN(C(=O)Cc1ccccc1)CC2`, the INHIBITION was determined as 28.7%. Then `CCc1ccccc1OC1CN(C(=O)CN(C)Cc2ccncc2)C1`, with 58.1%; and `CN1CC[C@]2(CN(Cc3cccs3)C[C@H]2c2ccccc2)C1=O`, with 24.9%. The figure for `O=S(=O)(CCCN1CCCC(Cn2cncn2)C1)c1ccccc1` (centres undefined) is 7.67%. Then `COCCCNC(=O)c1ccccc1-n1cc(CN(C)C)cn1`, with 20.8%; and `COc1ccc(C)cc1-n1ccc(C(=O)NCC2CCCOC2)n1` (centres undefined), with 17.3%. For the molecule `CCc1nc(C2CCCN2CC(=O)N2CCc3ccccc32)no1` (centres undefined), the INHIBITION was found to be 23.5%. With `CCOCCN1CCN(CC(=O)N2CCCC2)CC1C` (centres undefined), the INHIBITION is on record as 66.5%. The figure for `O=C(NCCCN1CCCCC1)c1n[nH]c(=O)c2ccccc12` is 14.4%; for `Cc1cnn(CC2CCCN2Cc2cc(=O)n3ccccc3n2)c1` (centres undefined) it is 28.3%; for `CN(Cc1ccc2c(c1)OCO2)C(=O)c1ccc(C2CCCNC2)cc1` (centres undefined) it is -26.5%. Regarding `CNC(=O)C1(c2cnccn2)CCCN1C(=O)c1ccccc1` (centres undefined), the INHIBITION is on record as 35.2%. Turning to `Cc1noc([C@@H]2CC[C@@H]3[C@@H](CCN3S(=O)(=O)c3cccnc3)O2)n1`, the INHIBITION is -2.53%.

For the molecule `Cc1ccc(CC(=O)N(C)CC2(O)CCCN(c3ccccn3)C2)s1` (centres undefined), the INHIBITION was determined as -2.11%. The figure for `O=C(C1CCCC1)N1C[C@@H]2CCN(c3cccnc3)C[C@@H]2C1` is 54.4%; for `c1ccc(-c2cc(CN3C[C@H]4CC[C@H]3C4)on2)cc1` it is -0.27%.

As to `CSCC(=O)N[C@H]1CC[C@H](Nc2nccc(-c3cccnc3)n2)C1`, the INHIBITION is reported as 49.7%. Turning to `O=C(NCc1cccnc1)[C@H]1C[C@@H]2CCN(c3ccncn3)C[C@H]2O1`, the INHIBITION turned out to be 48%. The figure for `COc1cccc(C(=O)N2CCN(C(=O)CCCc3cn[nH]c3)CC2)c1` is 65.6%; for `CN1[C@H](CO)C[C@H](CNCc2ccc(Cl)c(F)c2)[C@@H]1c1ccccc1F` it is 53.5%; for `COCC(=O)N1CC(c2ccnc(Nc3ccc(C)cn3)n2)C1` it is 6.32%. For `CCN1CCN(C(=O)NCCOc2ccc3c(c2)OCO3)CC1`, the INHIBITION worked out at 2.63%. As to `FC1(F)CCN(Cc2cccnc2)CC12CCN(c1cnccn1)C2` (centres undefined), the INHIBITION stood at -20.1%.

Turning to `Cc1cccc(C(=O)N2CCn3c(CN4CCN(C)CC4)cnc3C2)n1`, the INHIBITION is 68.4%. Turning to `Cc1ccc(C(=O)N2CCC3(CC2)CN(CCN(C)C)C(=O)O3)c(F)c1`, the INHIBITION is 42.1%.

`Cc1cncnc1C1CCN(CCO)CC1`: the INHIBITION was determined as -20.6%.

`COc1ccnc(N2CCC(OCCN3CCCCC3)C2)n1` (centres undefined): the INHIBITION is listed as 42.4%.
